Screens deposited in PubChem by several laboratories.
This is a sample that favours compounds with a hit; in the whole collection about 3.8% have one here.
ERa coact pot = enhances coactivator binding to human estrogen receptor alpha. AID 639. hit rate 1.3% among 86,000. coactivator binding (% of control), % at 25.6 µM. P03372. TR-FRET ERalpha-LBD/SRC-Cy5 coactivator binding, 2 h; 100 = basal binding, no effect; in the data active means activity above about 200%;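 further: binding measured in presence of low estradiol as agonist stimulus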
Smad3 inh = Smad3 (human) transcription factor binding inhibition | P84022 | TR-FRET Smad3/Dy647-FoxH1 peptide binding, europium anti-His | inhibition, % at 25 µM | hit rate 0.29% among 88,000 | AID 630;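 active means compounds that reduce the energy-transfer binding signal between the protein and its labelled peptide by more than half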
Target sequence (P84022 whole entry, looked up): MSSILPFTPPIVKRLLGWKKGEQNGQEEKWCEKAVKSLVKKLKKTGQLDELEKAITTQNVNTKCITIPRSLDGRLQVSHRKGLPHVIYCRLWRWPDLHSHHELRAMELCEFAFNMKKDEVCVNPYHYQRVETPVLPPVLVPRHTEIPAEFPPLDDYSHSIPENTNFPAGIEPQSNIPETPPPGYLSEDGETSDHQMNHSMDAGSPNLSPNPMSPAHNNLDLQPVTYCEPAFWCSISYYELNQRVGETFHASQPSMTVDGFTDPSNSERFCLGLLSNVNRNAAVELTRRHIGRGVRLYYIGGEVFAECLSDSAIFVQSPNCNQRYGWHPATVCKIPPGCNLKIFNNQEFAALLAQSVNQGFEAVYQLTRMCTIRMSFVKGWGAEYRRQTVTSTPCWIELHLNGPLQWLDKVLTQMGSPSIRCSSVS
ERa coact inh = ER-alpha (human) coactivator binding inhibition; P03372; TR-FRET ER-alpha LBD / SRC-1 peptide, estradiol-bound; inhibition, % at 25.6 µM; hit rate 1.7% among 86,000; AID 629; in the data active means inhibition above about 50%
Candida biofilm = kills Candida albicans biofilms; inhibition, % at 6 µM; hit rate 0.14% among 85,000; AID 834; C. albicans biofilm + clotrimazole, Alamar Blue;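 active means inhibition above 20%; inactive means inhibition below 20%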;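 further: preformed 24 hr biofilms exposed to compound for 48 hr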
ERb coact inh = ER-beta (human) coactivator binding inhibition; Q92731; TR-FRET ER-beta LBD / SRC1-Cy5 peptide binding; receptor agonist-loaded with 1 µM estradiol; inhibition, % at 25.6 µM; hit rate 1.3% among 86,000; AID 633;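 active means compounds whose percent inhibition of the receptor-coactivator binding signal exceeds about 50% in the single-dose screen, limit read from the data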
A number is an active result; [ ] = dose if it differs, or a comment.

`CCOC(=O)c1cnc(N(C)C)nc1SC(=N)N` gave Smad3 inh inactive.
Cc1ccc2cc(C)c(NCCO)nc2c1 was read as ERa coact pot inactive, Smad3 inh inactive, ERa coact inh inactive, Candida biofilm inactive and ERb coact inh inactive.
Screening O=C(O)CCc1c2ccc(=O)c(O)c-2oc2c(O)c(O)ccc12 returned Smad3 inh inactive.
N#Cc1c2n(c3c(=O)n(Cc4ccccc4Cl)cnc13)CCCCC2 was read as ERa coact pot inactive, Smad3 inh inactive, ERa coact inh inactive and ERb coact inh inactive.
Screening O=C(c1nc2ccc([N+](=O)[O-])cc2[nH]c1=O)[C@@H](O)c1ccc2c(c1)OCO2 returned Smad3 inh inactive.
`CCCC(C)NC1=NCCCCC1` (centres undefined) gave ERa coact pot inactive, Smad3 inh inactive, ERa coact inh inactive, Candida biofilm inactive and ERb coact inh inactive.
For COc1ccc(-n2c(SCC(=O)N3CCCC3)nc3c([nH]c4ccccc43)c2=O)cc1 the results were ERa coact pot inactive, Smad3 inh inactive, ERa coact inh 87, Candida biofilm inactive and ERb coact inh 60[fluorescence artefact?].
For CCOC(=O)Cn1c(=O)oc2cc(S(=O)(=O)N3CCN(c4ccccn4)CC3)ccc21 the results were ERa coact pot 245[fluorescence artefact?], Smad3 inh inactive, ERa coact inh inactive, Candida biofilm inactive and ERb coact inh inactive.
Screening CC(=O)c1cccc(NC(=O)Cc2cccs2)c1 returned ERa coact pot inactive, Smad3 inh inactive, ERa coact inh 84, Candida biofilm inactive and ERb coact inh 73[fluorescence artefact?].
Screening CCN1C(=S)SC(=O)C1=C1C=C(C)N(CCO)C(C)=C1 returned ERa coact pot 244[fluorescence artefact?], Smad3 inh inactive, ERa coact inh inactive, Candida biofilm inactive and ERb coact inh inactive.
Screening O=C1c2ccc(-c3nc4ccccc4o3)cc2C(=O)N1Cc1cccnc1 returned ERa coact pot 370, Smad3 inh inactive, ERa coact inh inactive, Candida biofilm inactive and ERb coact inh inactive.
Screening COC(=O)C(CCCCNC(=O)OCc1ccccc1)NC(=O)CN (centres undefined) returned ERa coact pot inactive, Smad3 inh inactive, ERa coact inh 91[fluorescence artefact?], Candida biofilm inactive and ERb coact inh inactive.
For CCn1c(SCC(=O)N2CCOCC2)nc2oc3c(Cl)cc(Cl)cc3c(=O)c2c1=O the results were ERa coact pot inactive, Smad3 inh inactive, ERa coact inh 65[fluorescence artefact?], Candida biofilm inactive and ERb coact inh 52.
Screening Cn1c(CSc2nc3ccccc3s2)nc2ccccc21 returned ERa coact pot 282[fluorescence artefact?], Smad3 inh inactive, ERa coact inh inactive, Candida biofilm inactive and ERb coact inh inactive.
Screening O=C(O)[C@@H]1[C@H](C(=O)NCc2ccccn2)[C@@H]2C=C[C@H]1O2 returned Smad3 inh inactive.
Screening COc1cccc2c1C(=O)c1c(O)c3c(c(O)c1C2=O)C[C@](O)(C(=O)CO)C[C@@H]3O[C@@H]1C[C@H](N)[C@@H](O)[C@H](C)O1 returned Smad3 inh inactive.
O=C(O)CN1C(=O)O[C@@H](c2ccccc2)C1=O was read as Smad3 inh inactive.
For O=C1NCCCc2c1oc1ccc(O)cc21 the results were ERa coact pot inactive, Smad3 inh inactive, ERa coact inh inactive, Candida biofilm inactive and ERb coact inh inactive.
For Cc1ccc(CCNS(=O)(=O)c2cnc[nH]2)cc1 the results were ERa coact pot inactive, Smad3 inh inactive, ERa coact inh inactive, Candida biofilm inactive and ERb coact inh 70.
COc1ccc(NC(=O)Cn2nnc(-c3ccccc3NC(=O)c3cccs3)n2)cc1 was read as ERa coact pot 237[fluorescence artefact?], Smad3 inh inactive, ERa coact inh inactive, Candida biofilm inactive and ERb coact inh inactive.
O=C(CSc1nnc(Nc2ccccc2F)s1)NCc1ccco1 was read as ERa coact pot inactive, Smad3 inh inactive, ERa coact inh 81.4[fluorescence artefact?], Candida biofilm inactive and ERb coact inh 69.3.
For CC1CCC(C(=O)O)([C@H](Br)C(=O)O)CC1 (some centres undefined) the results were Smad3 inh inactive.
`CCN(CC)C(=O)c1sc(NC(=O)c2ccoc2C)c(C(=O)OC)c1C` gave ERa coact pot inactive, Smad3 inh inactive, ERa coact inh inactive, Candida biofilm inactive and ERb coact inh inactive.
CCCOc1ccccc1NC(=O)c1c(-c2ccccc2)noc1C was read as ERa coact pot inactive, Smad3 inh inactive, ERa coact inh inactive, Candida biofilm 30 and ERb coact inh inactive.
CC(C)(C)NC(=O)Cc1ccc(S(=O)(=O)N2CCCC2)s1 was read as ERa coact pot inactive, Smad3 inh inactive, ERa coact inh 57.9[fluorescence artefact?], Candida biofilm inactive and ERb coact inh inactive.
For N[C@@H](Cc1cccc([N+](=O)[O-])c1)C(=O)O the results were Smad3 inh inactive.
Screening O=C(CSc1nnnn1-c1ccc2c(c1)OCCO2)N1CCc2ccccc21 returned ERa coact pot inactive, Smad3 inh inactive, ERa coact inh inactive, Candida biofilm inactive and ERb coact inh inactive.
`Cn1cc(SCC(N)=O)c2ccccc21` gave ERa coact pot inactive, Smad3 inh inactive, ERa coact inh inactive, Candida biofilm inactive and ERb coact inh inactive.
N#C/C(=C\Nc1ccccn1)C(=O)c1ccco1 was read as Smad3 inh inactive.
O=C(CON1C(=O)c2ccccc2C1=O)c1ccccc1 was read as Smad3 inh inactive.
`CCn1cc(C(=O)Nc2nnc(C)s2)c(=O)c2cc(F)c(N3CCN(C(=O)c4ccco4)CC3)cc21` gave ERa coact pot inactive, Smad3 inh inactive, ERa coact inh inactive, Candida biofilm inactive and ERb coact inh inactive.
CCc1ccccc1NC(=O)/C(=C/c1ccco1)c1ccccc1 was read as ERa coact pot inactive, Smad3 inh 81[fluorescence artefact?], ERa coact inh inactive, Candida biofilm 67 and ERb coact inh inactive.
Screening O=C1c2ccccc2C(O)(c2ncc[nH]2)N1CCc1ccccc1 (centres undefined) returned ERa coact pot inactive, Smad3 inh inactive, ERa coact inh inactive, Candida biofilm inactive and ERb coact inh inactive.
Screening CC(C)Cn1c(N)c(C(=O)NCC2CCCO2)c2nc3ccccc3nc21 (centres undefined) returned ERa coact pot inactive, Smad3 inh inactive, ERa coact inh inactive and ERb coact inh inactive.
For Cn1c(CNC2CCCCC2)c(C#N)c2ccccc21 the results were ERa coact pot inactive, Smad3 inh inactive, ERa coact inh inactive, Candida biofilm inactive and ERb coact inh inactive.
For CCOc1ncccc1C(=O)OCc1cc(=O)n2c(n1)sc1ccccc12 the results were ERa coact pot inactive, Smad3 inh inactive, ERa coact inh 84[fluorescence artefact?], Candida biofilm inactive and ERb coact inh 56[fluorescence artefact?].
S=C1SCN(C2CCCCCCCCCCC2)CN1C1CCCCCCCCCCC1 was read as Smad3 inh inactive.
`O=C(Oc1cccc(-n2cnnn2)c1)c1sc2ccccc2c1Cl` gave ERa coact pot 246, Smad3 inh inactive, ERa coact inh inactive, Candida biofilm inactive and ERb coact inh inactive.
`O=C1CC(c2ccc(F)cc2)Cc2nc(N3CCc4ccccc43)ncc21` (centres undefined) gave ERa coact pot 203[fluorescence artefact?], Smad3 inh inactive, ERa coact inh inactive, Candida biofilm inactive and ERb coact inh inactive.
`O=C1c2cccnc2C(=O)N1c1cccc(-c2nc3ccccc3o2)c1` gave ERa coact pot inactive, Smad3 inh inactive, ERa coact inh 53[fluorescence artefact?], Candida biofilm inactive and ERb coact inh inactive.
